Assay results taken from PubChem BioAssay AID1986 (Sanford-Burnham Center for Chemical Genomics, 2009).
In all, about 290,000 compounds went through this assay and about 890 (0.31%) were called active. Rule as the data show it: active = inhibition mostly above about 52% (no sharp cut-off); inactive = mostly below about 76%. The entries come from a sample that favours actives as a whole.

Assay: inhibitors of HIV fusion peptide binding, primary screen, biochemical, uHTS, fluorescence dequenching (AID 1986)
Details: cell-free peptide binding, 30 min, stronger effect = higher value
[1] = measured here: repeat confirmation average inhibition, at 18.6 µM

## CN(Cc1nccn1C)C(=O)CC1C(=O)NCCN1Cc1ccc(F)cc1Cl (centres undefined)
At 20 µM
  inhibition: -0.5% (inactive)

## O=C(NN=C1CCN(Cc2ccccc2)CC1)c1cc(Br)ccc1O
At 20 µM
  inhibition: 7.6% (inactive)

## COc1cc(C(=O)Nc2nc(-c3cc(C)ccc3C)c(C)s2)ccc1OCC(=O)Nc1ccc(F)cc1
At 20 µM
  inhibition: -1% (inactive)

## O=S(=O)([N-]c1nc2ccccc2nc1-[n+]1ccccc1)c1ccccc1
At 20 µM
  inhibition: 9.8% (inactive)

## COCCCn1c(=O)/c(=C\c2cccc(OC)c2OC)s/c1=C(/C#N)C(=O)Nc1ccc(C(=O)O)cc1
At 20 µM
  inhibition: 54.1% (inactive)
[1]
  inhibition: 33.7%

## O=C(Nc1sc2c(c1C(=O)O)CCC2)c1ccccc1
At 20 µM
  inhibition: 12.1% (inactive)

## Cc1cc(C)c2nc(-n3nc(C)cc3N)cc(C)c2c1
At 20 µM
  inhibition: -0.5% (inactive)

## COc1cc(OC)c(OC)cc1CN1CCc2ccccc2C1
At 20 µM
  inhibition: 1% (inactive)

## CC1=NN(c2nc(-c3ccccc3)cs2)C(=O)C1
At 20 µM
  inhibition: 47.5% (inactive)

## Cc1ccc(-c2nc(C=Nc3ccccc3)c(O)o2)cc1
At 20 µM
  inhibition: -1.7% (inactive)

## Cc1ccccc1NC(=O)CN1C(=O)S/C(=C\c2cccn2-c2cccc(C(=O)O)c2)C1=O
At 20 µM
  inhibition: -1.1% (inactive)

## CCc1c(-c2ccccc2)nc2sc3c(c2c1N)CCCC3
At 20 µM
  inhibition: 0.7% (inactive)

## Cc1ccc(C)c(N2CCN(C(=O)CCCn3c(=S)[nH]c4cc5c(cc4c3=O)OCO5)CC2)c1
At 20 µM
  inhibition: -4.3% (inactive)

## CC(C)(C)c1ccc(C(=O)Nc2sc3c(c2C(=O)O)CCC3)cc1
At 20 µM
  inhibition: 50.9% (active)

## O=C(NN=C1CCN(Cc2ccccc2)CC1)c1ccccc1O
At 20 µM
  inhibition: 3.9% (inactive)

## CCOc1cccc(C2/C(=C(/O)c3ccc4c(c3)CC(C)O4)C(=O)C(=O)N2CCCn2ccnc2)c1 (centres undefined)
At 20 µM
  inhibition: -2.5% (inactive)

## COc1cc(N2CCCC2)c(OC)cc1/C=c1/sc2nc3ccccc3n2c1=O
At 20 µM
  inhibition: -3.3% (inactive)

## COCCCn1c(=O)/c(=C\c2ccccc2OC(C)C)s/c1=C(/C#N)C(=O)Nc1ccc(C(=O)O)cc1
At 20 µM
  inhibition: 77.3% (active)

## CN1C(=O)S/C(=C/c2cccn2-c2cccc(C(=O)O)c2)C1=O
At 20 µM
  inhibition: 1.9% (inactive)

## O=S(=O)([N-]c1nc2ccccc2nc1-[n+]1ccc(-c2ccncc2)cc1)c1ccccc1
At 20 µM
  inhibition: 83.2% (active)

## O=C(CCCc1ccccc1)Nc1ccccn1
At 20 µM
  inhibition: -1.4% (inactive)

## O=C(CCN1CCc2ccccc2C1)c1ccc2c(c1)OCCO2
At 20 µM
  inhibition: 1.4% (inactive)

## O=C(O)c1cccc(Cn2c(Cl)c(/C=N/NC(=O)c3ccccc3Cl)sc2=O)c1
At 20 µM
  inhibition: 6.2% (inactive)

## Nc1c(C2=NCCO2)nnn1Cc1ccccc1
At 20 µM
  inhibition: -0.3% (inactive)

## Clc1ncc(Cn2cccn2)s1
At 20 µM
  inhibition: -0.3% (inactive)

## Cc1ccc(-c2csc(NC(=O)c3ccco3)n2)cc1C
At 20 µM
  inhibition: 2% (inactive)

## COCCN(C(=O)C1CCC1)c1nnc(-c2cccnc2)s1
At 20 µM
  inhibition: -0.2% (inactive)

## Cc1ccc(C(=O)OCC(=O)N(C)C2CCS(=O)(=O)C2)cc1[N+](=O)[O-] (centres undefined)
At 20 µM
  inhibition: -0.5% (inactive)

## O=C(c1ccc(Cl)cc1)c1c[nH]c(C(=O)NNc2ccccc2)c1
At 20 µM
  inhibition: -4.1% (inactive)

## Cc1ccc(S(=O)(=O)N2CCC(=O)N(CCOC(=O)Nc3cc(C)cc(C)c3)CC2)cc1
At 20 µM
  inhibition: -2% (inactive)

## Cc1cc2ncc(C(N)=O)cn2n1
At 20 µM
  inhibition: -1.8% (inactive)

## O=C(O)CS(=O)CC(=O)Nc1cccc(C(F)(F)F)c1 (centres undefined)
At 20 µM
  inhibition: 0.3% (inactive)

## Cc1cc[n+](-c2nc3ccccc3nc2[N-]S(=O)(=O)c2ccccc2)cc1
At 20 µM
  inhibition: 12.1% (inactive)

## CC(=O)Nc1ccc(C(=O)/C=C/c2ccco2)cc1
At 20 µM
  inhibition: 36% (inactive)

## Cc1cc(C)c[n+](-c2nc3ccccc3nc2[N-]S(=O)(=O)c2ccc(Br)s2)c1
At 20 µM
  inhibition: 26.7% (inactive)

## O=C(/C=C\c1ccco1)c1ccc(NC(=O)c2ccco2)cc1
At 20 µM
  inhibition: 58.2% (inactive)
[1]
  inhibition: 3%

## O=C(/C=C/c1ccco1)c1ccc(NC(=O)C23CC4CC(CC(C4)C2)C3)cc1
At 20 µM
  inhibition: 50.7% (active)

## O=C(O)c1cccc(Cn2c(Cl)c(/C=N/NC(=O)c3cc4ccccc4cc3O)sc2=O)c1
At 20 µM
  inhibition: 61.5% (active)

## O=C(Nc1sc2c(c1C(=O)O)CCC2)c1ccc(F)cc1
At 20 µM
  inhibition: 6.4% (inactive)

## COc1cc(N2CCCC2)c(OC)cc1/C=C1/NC(=S)NC1=O
At 20 µM
  inhibition: 121% (active)

## O=C(CN1CCC(Cc2ccccc2)CC1)N1CCc2ccccc2C1
At 20 µM
  inhibition: 0.8% (inactive)

## Clc1cccc(CNCCCSc2ncccn2)c1
At 20 µM
  inhibition: -1.9% (inactive)

## COc1cc(N2CCCC2)c(OC)cc1C=O
At 20 µM
  inhibition: -2.7% (inactive)

## CCN=C1S/C(=C\c2ccc(-c3cccc(C(=O)O)c3)o2)C(=O)N1CC
At 20 µM
  inhibition: 42% (inactive)

## O=C(NN=C1CCN(Cc2ccccc2)CC1)c1cc2ccccc2cc1O
At 20 µM
  inhibition: 56% (active)

## O=C1CC(c2ccccc2)=NN1c1nc(-c2ccccc2)cs1
At 20 µM
  inhibition: 58% (active)

## CC(=O)c1cccc(NC(=O)CSc2ccc(-c3ccc4c(c3)OCO4)nn2)c1
At 20 µM
  inhibition: 0.3% (inactive)

## COCCCn1c(=O)/c(=C\c2ccccc2OC(F)F)s/c1=C(/C#N)C(=O)NC(C)C
At 20 µM
  inhibition: 75.2% (inactive)
[1]
  inhibition: 5.3%

## Cc1cc(C)cc(N(C(C)C(=O)N2CCCC2)S(C)(=O)=O)c1 (centres undefined)
At 20 µM
  inhibition: 2.9% (inactive)

## O=S(=O)([N-]c1nc2ccccc2nc1-[n+]1ccc(Cc2ccccc2)cc1)c1ccc(Br)s1
At 20 µM
  inhibition: 12.8% (inactive)

## Oc1oc(-c2ccccc2)nc1C=Nc1ccccc1
At 20 µM
  inhibition: -1.4% (inactive)

## CN(C)c1ccc(N=Cc2nc(-c3ccccc3)oc2O)cc1
At 20 µM
  inhibition: 84.5% (active)
[1]
  inhibition: 132%

## O=C(Nc1cccc(OCC(=O)N2CCOCC2)c1)c1ccc(C(F)(F)F)cc1
At 20 µM
  inhibition: 1.4% (inactive)

## CCN1C(=O)/C(=C\c2ccc(-c3cccc(C(=O)OC)c3)o2)SC1=Nc1ccc(C(=O)O)cc1
At 20 µM
  inhibition: 51.6% (inactive)
[1]
  inhibition: 8.6%

## O=C(O)c1cccc(Cn2c(Cl)c(/C=N/NC(=O)c3ccccc3O)sc2=O)c1
At 20 µM
  inhibition: 28.1% (inactive)

## CC1=NN(c2nc(-c3ccc(Cl)cc3)cs2)C(=O)C1
At 20 µM
  inhibition: -1.9% (inactive)

## CCOC(=O)Cn1c(=O)n(Cc2ccc(C)cc2)c(=O)c2cccnc21
At 20 µM
  inhibition: 1.3% (inactive)

## CCc1cc[n+](-c2nc3ccccc3nc2[N-]S(=O)(=O)c2ccc(Br)s2)cc1
At 20 µM
  inhibition: 96.6% (active)

## CN(CCc1ccccn1)C1CCCN(S(=O)(=O)c2ccc(F)c(Cl)c2)C1 (centres undefined)
At 20 µM
  inhibition: -0.2% (inactive)
